{"source": "PubChem BioAssay (EPA / NIEHS)", "note": "Active and inactive are the calls of the source. How the source made its calls: active means hit-call score of the fitted dose curve at least 0.9, where 1 is the maximum; inactive means score below 0.9."}
{"target": "Heat shock factor protein 1 (Homo sapiens) (UniProt Q00613)", "sequence (Q00613 whole entry, looked up)": "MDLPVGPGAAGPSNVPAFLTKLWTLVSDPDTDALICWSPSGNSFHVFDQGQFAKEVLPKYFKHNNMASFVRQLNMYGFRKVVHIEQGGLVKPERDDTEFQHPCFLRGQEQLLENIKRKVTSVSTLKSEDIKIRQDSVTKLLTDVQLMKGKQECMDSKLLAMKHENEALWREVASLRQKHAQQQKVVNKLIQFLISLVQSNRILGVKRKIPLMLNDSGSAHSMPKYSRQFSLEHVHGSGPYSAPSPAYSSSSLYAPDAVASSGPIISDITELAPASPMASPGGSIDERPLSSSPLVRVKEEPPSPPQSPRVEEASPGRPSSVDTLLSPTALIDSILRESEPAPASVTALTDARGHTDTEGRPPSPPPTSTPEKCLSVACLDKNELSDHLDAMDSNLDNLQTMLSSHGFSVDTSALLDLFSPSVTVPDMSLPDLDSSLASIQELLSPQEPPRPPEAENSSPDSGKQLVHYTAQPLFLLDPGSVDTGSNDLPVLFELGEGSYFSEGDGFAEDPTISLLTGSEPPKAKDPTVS", "experiment": "ATG_HSE_CIS: Attagene CIS-FACTORIAL HepG2 Assay for human Heat Shock Transcription Factor 1 (HSE) (AID 2282953)", "conditions": "HepG2 HSE cis-reporter, Attagene RNA transcription; actives raise or lower the signal", "description": "ATG_CIS is a cell-based, multiplexed-readout assay that uses HepG2, a human liver cell line, with measurements taken at 24 hours after chemical dosing in a 24-well plate.ATG_HSE_CIS is one of 52 assay component(s) measured or calculated from the ATG_CIS assay. It is designed to make measurements of mRNA induction, a form of inducible reporter, as detected with fluorescence intensity signals by Reverse transcription polymerase chain reaction (RT-PCR) and Capillary electrophoresis technology.Data from the assay component ATG_HSE_CIS was analyzed into 1 assay endpoint. This assay endpoint, ATG_HSE_CIS, was analyzed with bidirectional fitting relative to DMSO as the negative control and baseline of activity. Using a type of inducible reporter, measures of mRNA for gain or loss-of-signal activity can be used to understand the reporter gene at the transcription factor-level as they relate to the gene HSF1. Furthermore, this assay endpoint can be referred to as a primary readout, because this assay has produced multiple assay endpoints where this one serves a reporter gene function. To generalize the intended target to other relatable targets, this assay endpoint is annotated to the dna binding intended target family, where the subfamily is heat shock protein.\nHuman liver HepG2 cells are transiently transfected with multiple reporter transcription units (MRTUs) in 6-well plates using FuGene 6 reagent (Roche; 3 ml FuGene/1 mg DNA). The MRTU constructs are regulated by a cis-regulating element (promoter). […] A major difference between the CIS and TRANS system is that in CIS activities of endogenous TFs are measured, whereas the TRANS assay evaluates changes in activities of exogenous, chimeric NR-Gal4 proteins. […] At the end of 24 hour incubation, total RNA was isolated using TriZol reagent (Invitrogen). The isolated RNA is then reverse-transcribed using oligo(dT) primer and Mo-MLV reverse transcriptase (Invitrogen) with DNAse I (Ambion) treatment for 30 min. The one-tenth of the produced cDNA was amplified by PCR using Taq DNA polymerase (Invitrogen) and two reporter sequence-specific primers. The PCR products were fluorescently labeled by primer extension with 6-arboxyfluorescein (6-FAM) 5'-labeled reporter sequence-specific primer (2 min at 95 C, 20 s at 68 C and 10 min at 72 C) and these products were digested with 5U of HpaI (New England Biolabs) for 2h at 37 C. The fragments were purified using Qiaquick PCR columns (Qiagen), analyzed on an ABI 3130xL genetic analyzer (Applied Biosystems) with peak positions identified by using a set of X-rhodamine (ROX)-labeled MapMarker1000 molecular weight standards (BioVentures). The raw capillary electrophoresis data was processed using Attagraph software (Attagene)."}
{"smiles": "CCOC(=O)OC(=O)OCC", "outcome": "inactive"}
{"smiles": "C=C1C[C@H]2[C@@H]3C=C(C)C4=CC(=O)CC[C@]4(C)[C@H]3CC[C@]2(C)[C@@]1(OC(C)=O)C(C)=O", "AC50": "96.4 µM (active)"}
{"smiles": "CCCc1ccc(O)c(OC)c1", "outcome": "inactive"}
{"smiles": "CN(C)c1ccc2nc3ccc(=[N+](C)C)cc-3sc2c1", "outcome": "inactive"}
{"smiles": "Cc1c(O)cccc1O", "outcome": "inactive"}
{"smiles": "CCCCCCCOC(=O)c1ccc(O)cc1", "outcome": "inactive"}
{"smiles": "COC(=O)c1ccccc1C", "outcome": "inactive"}
{"smiles": "C=CCNCC=C", "outcome": "inactive"}
{"smiles": "Fc1ccc(Br)cc1", "outcome": "inactive"}
{"smiles": "CCCCCCCCCC[N+](C)(CCCCCCCCCC)CCC[Si](OC)(OC)OC", "outcome": "inactive"}
{"smiles": "CC1=CCC(C(C)C)C=C1", "note": "(stereo not given)", "outcome": "inactive"}
{"smiles": "CCC1(C)C(=O)N(Cl)C(=O)N1Cl", "note": "(stereo not given)", "AC50": "52.1 µM (active)"}
{"smiles": "CC(C)(C)NC(=O)[C@H]1CC[C@H]2[C@@H]3CC[C@H]4NC(=O)C=C[C@]4(C)[C@H]3CC[C@]12C", "outcome": "inactive"}
{"smiles": "C=CC(C)(O)CC/C=C(\\C)CC", "note": "(stereo not given)", "outcome": "inactive"}
{"smiles": "CCCC(CC)c1ccccc1", "note": "(stereo not given)", "outcome": "inactive"}
{"smiles": "Cc1cc(=O)[nH]c(=O)[nH]1", "outcome": "inactive"}
{"smiles": "C=C(C)C(=O)OCCOC(=O)C(=C)C", "outcome": "inactive"}
{"smiles": "O=C(Cl)c1c(Cl)c(Cl)c(C(=O)Cl)c(Cl)c1Cl", "outcome": "inactive"}
{"smiles": "O=S(=O)(O)c1ccc(N=Nc2c(O)ccc3ccccc23)cc1", "outcome": "inactive"}
{"smiles": "Cc1c(C(=O)c2c[nH]n(C)c2=O)ccc(S(C)(=O)=O)c1C1=NOCC1", "outcome": "inactive"}
{"smiles": "CC(C)C(=O)OCCOc1ccccc1", "outcome": "inactive"}
{"smiles": "CC(C)c1cccc(C(C)C)c1N", "outcome": "inactive"}
{"smiles": "CC(=O)OCC=C(C)C", "outcome": "inactive"}
{"smiles": "CCOC(=O)c1ccccc1C", "outcome": "inactive"}
{"smiles": "CC1=CC=C(C(C)C)CC1", "outcome": "inactive"}
{"smiles": "C=C(C)[C@@H]1CC=C(C)CC1", "outcome": "inactive"}
{"smiles": "CC1CC(=O)CC(C)(C)C1", "note": "(stereo not given)", "outcome": "inactive"}
{"smiles": "CCN1CCCC1=O", "outcome": "inactive"}
{"smiles": "Clc1cccnc1", "outcome": "inactive"}
{"smiles": "CC(C)c1cc(C(C)C)cc(C(C)C)c1", "outcome": "inactive"}
{"smiles": "NC(=O)Nc1ccccc1", "outcome": "inactive"}
{"smiles": "CCOC(=O)[C@H](O)[C@@H](O)C(=O)OCC", "outcome": "inactive"}
{"smiles": "C=CC(=O)OCCCCCCOC(=O)C=C", "AC50": "180 µM (active)"}
{"smiles": "O=C(O)C(F)(F)C(F)(F)C(F)(F)C(F)(F)C(=O)O", "outcome": "inactive"}
{"smiles": "CCC(C)C(=O)OCCc1ccccc1", "note": "(stereo not given)", "outcome": "inactive"}
{"smiles": "C=C[C@@]1(C)CC(=O)[C@]2(O)[C@@]3(C)[C@@H](O)CCC(C)(C)[C@@H]3[C@H](O)[C@H](OC(C)=O)[C@@]2(C)O1", "outcome": "inactive"}
{"smiles": "COc1ccc(C(=O)c2ccccc2)c(O)c1", "outcome": "inactive"}
{"smiles": "Oc1c(Cl)cc(Cl)c(Cl)c1Cl", "outcome": "inactive"}
{"smiles": "Nc1ccnc(=O)[nH]1", "outcome": "inactive"}
{"smiles": "CC(C)(C)N", "outcome": "inactive"}
